Results filed as inconclusive are left out. A number with no mark means an inactive call. The list shows a part of the results. Entries that show only a call come without a potency. Activity calls are given as the source filed them. Calls come from the whole dose curve; as a rule, active = well fitted curve in the direction sought with a large enough effect; inconclusive = small, poorly fitted or top-dose-only effect, or another doubt; inactive = no such curve, though single readings can be large; an effect the other way counts as inactive or inconclusive.
What was measured:
[1] = molecular target: Rap guanine nucleotide exchange factor 3 (Homo sapiens) (UniProt O95398); assay: Confirmatory qHTS for agonist of cAMP-regulated guanine nucleotide exchange factor 3 (EPAC1) (AID 1645881);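 note: EPAC1 catalysed release of BODIPY-GDP from Rap1B seen as fluorescence loss; nearly all actives have a fitted effect of over 75% in size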
Rap guanine nucleotide exchange factor 3 (Homo sapiens), sequence (O95398 whole entry, looked up): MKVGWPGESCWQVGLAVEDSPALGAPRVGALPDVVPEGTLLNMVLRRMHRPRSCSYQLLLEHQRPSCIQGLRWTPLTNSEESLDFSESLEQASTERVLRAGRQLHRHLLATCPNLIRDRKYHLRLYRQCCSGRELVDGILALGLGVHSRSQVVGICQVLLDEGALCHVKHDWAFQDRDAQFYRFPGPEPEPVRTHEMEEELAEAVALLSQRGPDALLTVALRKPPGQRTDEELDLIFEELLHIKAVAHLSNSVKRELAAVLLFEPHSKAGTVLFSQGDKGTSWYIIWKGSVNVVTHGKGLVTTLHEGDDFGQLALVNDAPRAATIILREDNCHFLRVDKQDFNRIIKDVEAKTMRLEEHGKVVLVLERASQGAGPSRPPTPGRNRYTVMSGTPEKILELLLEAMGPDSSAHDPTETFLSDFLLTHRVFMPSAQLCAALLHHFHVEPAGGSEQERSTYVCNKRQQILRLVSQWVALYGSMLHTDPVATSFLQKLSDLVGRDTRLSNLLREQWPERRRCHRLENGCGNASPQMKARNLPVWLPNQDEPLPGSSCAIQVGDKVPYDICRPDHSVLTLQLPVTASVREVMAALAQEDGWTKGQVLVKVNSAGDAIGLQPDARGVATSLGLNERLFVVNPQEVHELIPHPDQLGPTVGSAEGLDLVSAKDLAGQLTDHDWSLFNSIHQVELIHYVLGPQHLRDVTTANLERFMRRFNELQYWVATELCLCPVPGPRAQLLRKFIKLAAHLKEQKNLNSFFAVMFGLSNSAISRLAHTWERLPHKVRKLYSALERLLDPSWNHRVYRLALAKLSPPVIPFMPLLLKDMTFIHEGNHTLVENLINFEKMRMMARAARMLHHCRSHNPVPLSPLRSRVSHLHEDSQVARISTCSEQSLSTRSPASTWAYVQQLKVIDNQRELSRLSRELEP

[2] = molecular target: Rap guanine nucleotide exchange factor 4 (Homo sapiens) (UniProt Q8WZA2); assay: Confirmatory qHTS for agonist of cAMP-regulated guanine nucleotide exchange factor 4 (EPAC2) (AID 1645884);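 note: nucleotide exchange releases bodipy-GDP from Rap1 and this lowers its fluorescence; nearly all actives have a fitted effect of over 65% in size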
Rap guanine nucleotide exchange factor 4 (Homo sapiens), sequence (Q8WZA2 whole entry, looked up): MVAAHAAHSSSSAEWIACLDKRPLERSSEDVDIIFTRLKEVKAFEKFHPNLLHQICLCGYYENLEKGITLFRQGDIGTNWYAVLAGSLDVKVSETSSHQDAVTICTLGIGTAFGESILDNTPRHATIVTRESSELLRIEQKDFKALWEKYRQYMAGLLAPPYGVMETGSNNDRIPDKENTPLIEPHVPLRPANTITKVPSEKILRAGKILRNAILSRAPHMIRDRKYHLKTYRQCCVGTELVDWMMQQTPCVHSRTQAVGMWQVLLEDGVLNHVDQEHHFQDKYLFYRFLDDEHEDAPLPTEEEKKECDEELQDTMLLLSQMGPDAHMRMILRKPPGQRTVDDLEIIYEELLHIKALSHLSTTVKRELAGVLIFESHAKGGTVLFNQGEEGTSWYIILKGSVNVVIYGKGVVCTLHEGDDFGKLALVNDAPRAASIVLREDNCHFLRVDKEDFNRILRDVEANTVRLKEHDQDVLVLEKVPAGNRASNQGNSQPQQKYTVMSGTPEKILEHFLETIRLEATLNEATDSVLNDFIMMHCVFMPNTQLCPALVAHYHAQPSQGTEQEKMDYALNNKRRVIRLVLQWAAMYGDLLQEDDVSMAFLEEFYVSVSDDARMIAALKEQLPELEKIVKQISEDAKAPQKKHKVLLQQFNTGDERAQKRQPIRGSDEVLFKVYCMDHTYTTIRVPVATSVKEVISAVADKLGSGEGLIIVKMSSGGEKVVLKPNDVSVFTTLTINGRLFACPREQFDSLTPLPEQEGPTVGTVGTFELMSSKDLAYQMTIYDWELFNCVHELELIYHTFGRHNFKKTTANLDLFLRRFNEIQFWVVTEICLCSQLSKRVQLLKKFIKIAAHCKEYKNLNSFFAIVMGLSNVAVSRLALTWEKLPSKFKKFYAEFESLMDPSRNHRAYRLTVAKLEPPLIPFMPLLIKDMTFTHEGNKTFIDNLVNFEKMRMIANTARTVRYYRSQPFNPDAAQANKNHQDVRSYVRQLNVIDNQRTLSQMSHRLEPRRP

[3] = molecular target: Rap guanine nucleotide exchange factor 4 (Homo sapiens) (UniProt Q8WZA2); assay: Confirmatory qHTS for antagonist of cAMP-regulated guanine nucleotide exchange factor 4 (EPAC2) (AID 1645885); note: nearly all actives have a fitted effect of over 25% in size; note: potency is the fitted concentration of half-maximal effect
[4] = molecular target: Rap guanine nucleotide exchange factor 3 (Homo sapiens) (UniProt O95398); assay: Counterscreen qHTS for antagonist of cAMP-regulated guanine nucleotide exchange factor 3 (EPAC1) (AID 1645888);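 note: fluorescence loss as bound BODIPY-GDP is released from Rap1B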
Method in brief: (§1)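 Rap1B-BODIPY-GDP 250 nM + GDP 50 uM; cpds 7-pt, final 9.74 nM–152 uM (activator mode) or from 7.32 nM upwards (inhibitor mode); RT; FI 480/540 nm at 5 and 30 min, then ± cAMP, reread.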

[5] = molecular target: Rap guanine nucleotide exchange factor 3 (Homo sapiens) (UniProt O95398); assay: Counterscreen qHTS for agonist of cAMP-regulated guanine nucleotide exchange factor 3 (EPAC1) (AID 1645889); note: nearly all actives have a fitted effect of over 40% in size
Method in brief: as §1

[6] = molecular target: ATPase family AAA domain-containing protein 5 (Homo sapiens) (UniProt Q96QE3); assay: qHTS screen for small molecules that inhibit ELG1-dependent DNA repair in human embryonic kidney (HEK293T) cells expressing luciferase-tagged ELG1: Hit Confirmation using MMS Stimulated ELG1 (AID 624249);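 note: cells co-treated with MMS at 10 µM final alongside compound; luminescence of ELG1-luciferase fusion read with Amplight reagent; series mostly up to about 46 µM; nearly all actives have a fitted effect of over 60% in size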
Method in brief: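 HEK293T cells carrying ELG1-luciferase, compounds added about 5 h after plating together with MMS at 10 µM final. Luciferase activity read 16 h after compound addition; suppression of signal scored.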

[7] = qHTS screen for small molecules that inhibit ELG1-dependent DNA repair: Hit Confirmation with MMS Viability (AID 624251);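 note: ELG1-luc HEK293T cells co-treated with 10 µM MMS; nearly all actives have a fitted effect of over 60% in size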
Method in brief: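 Luminescent ATP read-out (CellTiter-Glo) gives viability of ELG1-luc HEK293T cells exposed to compounds together with 10 µM methyl methanesulfonate for 16 h.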

[8] = molecular target: Tumor susceptibility gene 101 protein (Homo sapiens) (UniProt Q99816); assay: qHTS Assay for Iinhibitors of HIV-1 Budding by Blocking the Interaction of PTAP/TSG101: Hit Validation (AID 651600); note: nearly all actives have a fitted effect of over 70% in size; note: potency is the fitted concentration of half-maximal effect
Tumor susceptibility gene 101 protein (Homo sapiens), sequence (Q99816 whole entry, looked up, the tested form may be a part): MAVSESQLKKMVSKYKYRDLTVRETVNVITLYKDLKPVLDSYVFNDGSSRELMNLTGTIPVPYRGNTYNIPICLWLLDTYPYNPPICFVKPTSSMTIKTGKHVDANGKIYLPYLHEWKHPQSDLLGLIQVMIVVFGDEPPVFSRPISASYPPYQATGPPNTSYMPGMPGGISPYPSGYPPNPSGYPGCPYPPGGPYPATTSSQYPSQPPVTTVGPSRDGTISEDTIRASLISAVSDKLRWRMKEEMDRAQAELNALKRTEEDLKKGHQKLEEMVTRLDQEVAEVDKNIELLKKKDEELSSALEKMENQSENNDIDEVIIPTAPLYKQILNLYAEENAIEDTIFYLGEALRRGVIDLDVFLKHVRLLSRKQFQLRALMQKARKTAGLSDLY
Method in brief: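 Fluorescence polarization binding assay: Tsg101 binding domain (10 uM) mixed with compounds and FITC-labeled PTAP peptide (50 nM) in HEPES pH 7.5, 0.15 M NaCl, 0.01% Tween 20, EDTA, TCEP; 20 min at r.t.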

[9] = molecular target: Tyrosyl-DNA phosphodiesterase 1 (Homo sapiens) (UniProt Q9NUW8); assay: Confirmation Assay for Inhibitors of Tyrosyl-DNA Phosphodiesterase (TDP1) (AID 489007); settings: recombinant human TDP1 enzymatic activity, dose-response; note: potency is the fitted concentration of half-maximal effect; nearly all actives have a fitted effect of over 40% in size
Tyrosyl-DNA phosphodiesterase 1 (Homo sapiens), sequence (Q9NUW8 whole entry, looked up): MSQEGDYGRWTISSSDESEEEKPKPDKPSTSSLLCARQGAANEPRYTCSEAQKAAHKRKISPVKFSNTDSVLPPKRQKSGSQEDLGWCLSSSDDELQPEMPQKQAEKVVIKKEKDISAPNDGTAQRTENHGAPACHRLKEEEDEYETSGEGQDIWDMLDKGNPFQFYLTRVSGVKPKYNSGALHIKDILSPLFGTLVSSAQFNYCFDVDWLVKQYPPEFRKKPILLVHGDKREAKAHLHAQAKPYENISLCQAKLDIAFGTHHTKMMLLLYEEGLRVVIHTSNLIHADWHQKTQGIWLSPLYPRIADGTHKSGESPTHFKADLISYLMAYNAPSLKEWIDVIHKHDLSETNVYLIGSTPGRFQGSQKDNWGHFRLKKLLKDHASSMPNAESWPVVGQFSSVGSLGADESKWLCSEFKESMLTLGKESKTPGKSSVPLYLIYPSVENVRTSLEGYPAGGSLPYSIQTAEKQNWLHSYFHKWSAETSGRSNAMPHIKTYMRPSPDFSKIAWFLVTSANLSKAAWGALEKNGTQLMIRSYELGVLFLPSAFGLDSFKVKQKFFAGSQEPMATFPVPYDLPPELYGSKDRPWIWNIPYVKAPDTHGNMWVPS
Method in brief: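 Recombinant human Tdp1 (1 nM final), expressed in E. coli, preincubated 15 min with compound. Then 15 nM 5'-biotin/3'-phosphotyrosine-FITC DNA substrate added for 5 min at room temperature. AlphaScreen beads (10 ug/ml) added for 10 min; cleavage gives signal loss.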

[10] = molecular target: Lethal(3)malignant brain tumor-like protein 1 (Homo sapiens) (UniProt Q9Y468); assay: qHTS Assay for the Inhibitors of L3MBTL1: Hit Validation (AID 540279); settings: L3MBTL1 methyl-lysine binding inhibition, biochemical qHTS; note: potency is the fitted concentration of half-maximal effect; nearly all actives have a fitted effect of over 70% in size
Lethal(3)malignant brain tumor-like protein 1 (Homo sapiens), sequence (Q9Y468 whole entry, looked up): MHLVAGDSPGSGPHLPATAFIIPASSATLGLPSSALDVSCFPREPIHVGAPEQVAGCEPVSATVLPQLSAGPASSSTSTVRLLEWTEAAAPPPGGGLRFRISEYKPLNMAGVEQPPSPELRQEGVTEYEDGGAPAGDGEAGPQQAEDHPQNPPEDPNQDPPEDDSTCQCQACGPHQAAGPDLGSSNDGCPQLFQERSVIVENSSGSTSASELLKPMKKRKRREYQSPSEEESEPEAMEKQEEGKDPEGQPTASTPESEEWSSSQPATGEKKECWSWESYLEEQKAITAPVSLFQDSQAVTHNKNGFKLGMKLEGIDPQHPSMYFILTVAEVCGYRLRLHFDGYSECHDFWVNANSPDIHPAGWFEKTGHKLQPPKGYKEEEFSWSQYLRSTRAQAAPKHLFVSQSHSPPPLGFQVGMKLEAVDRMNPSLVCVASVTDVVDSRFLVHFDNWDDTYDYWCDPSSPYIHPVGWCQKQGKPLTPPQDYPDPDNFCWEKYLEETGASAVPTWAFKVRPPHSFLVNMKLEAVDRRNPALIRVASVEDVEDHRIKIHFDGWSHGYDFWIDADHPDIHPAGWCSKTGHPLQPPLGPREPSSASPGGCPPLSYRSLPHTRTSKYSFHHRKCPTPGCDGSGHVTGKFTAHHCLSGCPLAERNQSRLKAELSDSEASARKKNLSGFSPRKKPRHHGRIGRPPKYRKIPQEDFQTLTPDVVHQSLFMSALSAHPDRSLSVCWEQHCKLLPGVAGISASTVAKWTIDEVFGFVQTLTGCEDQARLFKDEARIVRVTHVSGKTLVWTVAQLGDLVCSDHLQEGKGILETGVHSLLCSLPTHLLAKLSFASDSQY
Method in brief: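 AlphaScreen displacement: 50 nM L3MBTL1 bound to 75 nM biotin-H3K9me1 peptide for 30 min, compound added for 30 min at room temperature, then beads at 10 ug/mL final for 30 min in the dark. Cefsulodin titration served as intraplate control.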

[11] = qHTS Assay for the Inhibitors of L3MBTL1: Hit Validationin AlphaScreen Counterscreen (AID 602224)
Method in brief: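 Steps: b-His6 dispensed; compound added, 15 min at room temperature; streptavidin donor and nickel chelate acceptor beads added to 10 ug/mL each with 1 nM b-His6 final; 30 min dark, room temperature; AlphaScreen read.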

[12] = qHTS for Inhibitors of the vitamin D receptor (VDR): Hit Validation using a Texas Red Assay (AID 602201); note: potency is the fitted concentration of half-maximal effect
Method in brief: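 After a 2-hour room-temperature incubation, polarization of Texas-Red emission was read (Ex 595 nm/Em 615 nm). Final mix contained 7 nM Texas Red, 1.5 uM VDR-LBD and LG19078.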

## Cc1cc(C)n2nc(C(=O)N/N=C/c3c4ccccc4cc4ccccc34)nc2n1
[1]
  Potency: inactive
[2]
  activation: 2.45% [at 17.1 µM, percent relative to cAMP agonist control]
[3]
  Potency: inactive
[4]
  activity change, negative = inhibition: 4.99% [at 30.8 µM]
[5]
  activation: 34.9% [at 30.8 µM]

## Cc1ccc(NC2c3ncccc3C(=O)N2Cc2cccs2)cc1 (configuration not stated)
[1]
  Potency: inactive
[2]
  activation: -5.52% [at 17.1 µM, percent relative to cAMP agonist control]
[3]
  Potency: inactive
[4]
  activity change, negative = inhibition: 8.01% [at 30.8 µM]
[5]
  activation: 1.62% [at 30.8 µM]

## Nc1ccc(N2CCCCC2)c2nonc12
[1]
  Potency: inactive
[2]
  activation: -6.41% [at 17.1 µM, percent relative to cAMP agonist control]
[3]
  Potency: inactive
[5]
  activation: 6.94% [at 30.8 µM]

## COc1cc(N)c(Cl)cc1C(=O)OCC(=O)c1ccc2c(c1)NC(=O)CO2
[6]
  Potency: inactive
[7]
  outcome: inactive
[1]
  Potency: inactive
[2]
  Potency: inactive
[3]
  Potency: inactive
[4]
  Potency: inactive
[5]
  Potency: inactive

## CC1=NCCN1S(=O)(=O)c1c(C(C)C)cc(C(C)C)cc1C(C)C
[1]
  Potency: inactive
[2]
  Potency: inactive
[3]
  Potency: inactive
[5]
  Potency: inactive

## COc1ccc(OC)c2c1C(=O)c1ccccc1C2=O
[8]
  Potency: 14.6 µM (active)
[1]
  Potency: inactive
[2]
  Potency: inactive
[3]
  Potency: inactive
[4]
  Potency: inactive

## COc1ccc(C(CC(=O)N2CCCC2)c2c(OC)cc(OC)c3c(-c4ccccc4)cc(=O)oc23)cc1 (configuration not stated)
[9]
  Potency: 2.24 µM (active)
[1]
  Potency: inactive
[2]
  Potency: inactive
[3]
  Potency: inactive
[4]
  Potency: inactive

## NC(CSC(c1ccccc1)(c1ccccc1)c1cccc2ccccc12)C(=O)O (configuration not stated)
[1]
  Potency: inactive
[2]
  activation: -1.78% [at 17.1 µM, percent relative to cAMP agonist control]
[3]
  Potency: inactive
[5]
  activation: 5.6% [at 30.8 µM]

## Cc1cc(C)nc(SCC(=O)c2ccc(C)c(C)c2)n1
[1]
  Potency: inactive
[2]
  Potency: inactive
[3]
  Potency: 13.5 µM (active)
[5]
  Potency: inactive

## Cc1c2cc(O)c(=O)cc-2oc2cc(O)c(O)cc12
[8]
  Potency: 1.83 µM (active)
[1]
  Potency: inactive
[2]
  activation: -3.29% [at 17.1 µM, percent relative to cAMP agonist control]
[3]
  Potency: inactive
[4]
  activity change, negative = inhibition: -2.73% [at 30.8 µM]
[5]
  activation: 0.526% [at 30.8 µM]

## Cc1ccc(/C=C/C(=O)Nc2ccc([N+](=O)[O-])c(NC(=O)/C=C/c3ccc(C)o3)c2)o1
[10]
  Potency: 3.77 µM (active)
[11]
  outcome: inactive
[1]
  Potency: inactive
[2]
  activation: 6% [at 17.1 µM, percent relative to cAMP agonist control]
[3]
  Potency: inactive
[4]
  activity change, negative = inhibition: 4.14% [at 30.8 µM]
[5]
  activation: 27.5% [at 30.8 µM]

## O=C(O)CCCC(=O)N1CCN(c2nc(-c3ccccc3Cl)c3cc(Br)ccc3n2)CC1
[1]
  Potency: inactive
[2]
  Potency: inactive
[3]
  Potency: 13.5 µM (active)
[5]
  Potency: inactive

## CC1(C(=O)NS(=O)(=O)c2ccc3ccccc3c2)CCN1C(=O)Cc1ccc(-c2ccccc2)cc1 (configuration not stated)
[1]
  Potency: inactive
[2]
  activation: 1.72% [at 17.1 µM, percent relative to cAMP agonist control]
[3]
  Potency: inactive
[5]
  activation: 21.8% [at 30.8 µM]

## CCN(CC)c1nc2ccccc2nc1C(C#N)C(=O)NCCc1ccccc1 (configuration not stated)
[8]
  Potency: 6.51 µM (active)
[1]
  Potency: inactive
[2]
  Potency: inactive
[3]
  Potency: 84.9 µM (active)
[4]
  Potency: inactive

## CCOc1cc(/C=C(/C#N)c2ccc(Cl)cc2)cc(Cl)c1OCC(=O)O
[1]
  Potency: inactive
[2]
  activation: 3.22% [at 17.1 µM, percent relative to cAMP agonist control]
[3]
  Potency: inactive
[5]
  activation: 10.8% [at 30.8 µM]

## O=C1/C(=C/c2ccco2)Oc2c1ccc(O)c2CN1CCCCC1
[8]
  Potency: 32.6 µM (active)
[1]
  Potency: inactive
[2]
  Potency: inactive
[3]
  Potency: 84.9 µM (active)
[4]
  Potency: inactive
[5]
  Potency: inactive

## C=CCNC(=O)c1oc2ccc(S(=O)(=O)N(CC)CC)cc2c1C
[1]
  Potency: inactive
[2]
  Potency: inactive
[3]
  Potency: inactive
[5]
  Potency: inactive

## COc1ccc2nc(N3CCCC3)c(C#N)cc2c1
[8]
  Potency: inactive
[1]
  Potency: inactive
[2]
  activation: 3.12% [at 17.1 µM, percent relative to cAMP agonist control]
[3]
  Potency: inactive
[4]
  activity change, negative = inhibition: -11.6% [at 30.8 µM]

## O=C(NNc1cc(Br)c(O)c(Br)c1)c1ccccc1
[12]
  Potency: 25.1 µM (active)
[1]
  Potency: inactive
[2]
  activation: -6.77% [at 17.1 µM, percent relative to cAMP agonist control]
[3]
  Potency: inactive
[4]
  activity change, negative = inhibition: -6.86% [at 30.8 µM]

## O=C(NNC(=O)c1cc2cc(Br)ccc2oc1=O)c1ccc(O)cc1O
[9]
  Potency: 56.2 µM (active)
[1]
  Potency: inactive
[2]
  Potency: inactive
[3]
  Potency: inactive
[4]
  Potency: inactive

## COC(=O)c1cc2c(N)c(C(=O)c3ccc(Cl)cc3)sc2nc1C(OC)OC
[8]
  Potency: inactive
[1]
  Potency: inactive
[2]
  activation: 5.58% [at 17.1 µM, percent relative to cAMP agonist control]
[3]
  Potency: inactive
[4]
  activity change, negative = inhibition: -4.3% [at 30.8 µM]
[5]
  activation: 42.3% [at 30.8 µM]

## CCCCC[C@H](C)N1C[C@@H](COCc2ccccc2)Oc2cc(N3CC[C@H](O)C3)ccc2S1(=O)=O
[1]
  Potency: inactive
[2]
  Potency: inactive
[3]
  Potency: 19 µM (active)
[5]
  Potency: inactive

## CC(C)CCOP(=O)(c1ccc(N(C)C)cc1)C(O)c1ccc(Cl)cc1Cl (configuration not stated)
[1]
  Potency: inactive
[2]
  Potency: inactive
[3]
  Potency: 19 µM (active)
[5]
  Potency: inactive
